PubChem BioAssay AID1863 (Southern Research Specialized Biocontainment Screening …, 2009)
“And” between values parts separate entries of the source, which are not always exact repeats. Equal entries are not always repeated. In all, about 300,000 compounds went through this assay and about 480 (0.16%) were called active.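 The calls were made as follows: active = inhibition over 29.93%, a cutoff 3 SD above the screen mean, later confirmed by dose response; inconclusive = inhibition over 29.93% but no dose response follow-up; inactive = inhibition at most 29.93% or unconfirmed.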 Only a sample is shown. Results with a measured potency or affinity are listed apart.

test: inhibitors of PhoP regulon expression, primary screen, Salmonella Typhimurium, GFP reporter (AID 1863);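 also: 0% = low Mg2+ inducing control and 100% = high Mg2+ repressing control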; settings: S. Typhimurium PhoP-regulated promoter GFP reporter, 4 h; at 50 µM; hits give high values

inhibition, inactive:
CCCNC(=O)Nc1ccc(F)c(Cl)c1 -2.59%
COc1ccc(CNc2nc(NCc3ccc(OC)cc3)n(S(C)(=O)=O)n2)cc1 -5.9%
Cc1c(NC(=O)/C(C#N)=C/c2ccccc2)c(=O)n(-c2ccccc2)n1C 0.82%
CCc1ccc2nc(N)sc2c1 1.27%
Cc1cc(C(=O)N/N=C/c2ccc(C)s2)n[nH]1 11.3%
Cc1[nH]cnc1C(=O)N/N=C/c1ccc([N+](=O)[O-])s1 4.75%
O=C(N/N=C/c1ccc([N+](=O)[O-])s1)c1ccccc1 -2.83%
O=C(N/N=C/c1ccc(Cl)s1)C(O)c1ccccc1 (centres undefined) -4.15%
O=C(CSc1nnc(-c2ccccn2)o1)Nc1ccccc1 -5.62%
CCc1ccccc1NC(=O)c1cc(-c2cccs2)on1 -12.5%
COC(=O)c1cc(N=C(N)N=C(N)N)cc(C(=O)OC)c1 -9.38%
O=c1c2ccccc2nc2c3ccccc3c(Cl)nn12 4.87%
Cc1ccc(OCCC(=O)OCC(=O)Nc2cc(C)cc(C)c2)cc1 -5.06%
Cc1cc(NC(=O)COC(=O)C2=COCCO2)c([N+](=O)[O-])cc1C -7.57%
Oc1cc2c(cc1CN1CCc3ccccc3C1)OCO2 -4.04%
COCc1cc(CN2CCN(C)CC2)c(O)c2ncccc12 6.95%
Oc1ccc(CN2CCC(Cc3ccccc3)CC2)c2cccnc12 10.7%
COCc1ccc(O)c2ncccc12 -1.56%
Oc1ccc(CNc2ccccc2)c2cccnc12 5.74%
COc1ccccc1N1CCN(Cc2ccc(O)c3ncccc23)CC1 18.9%
Cc1ccccc1NCc1ccc(O)c2ncccc12 -2.12%
Oc1ccc(CN2CCN(c3ccccc3)CC2)c2cccnc12 -1.49%
CC(=O)Nc1ccc(S(=O)(=O)NC(C)C(=O)NC(C)c2ccccc2)cc1 (centres undefined) -5.32%
Cc1ccccc1OCC(=O)NC(=S)Nc1ccccc1N1CCN(S(C)(=O)=O)CC1 -1.77%
CC1=C(C(=O)OC(C)C)C(c2ccsc2)NC(=O)N1C (centres undefined) -5.45%
Cc1ccc(S(=O)(=O)NCCC(=O)NCC(=O)Nc2c(C)cccc2C)cc1C -4.98%
Cc1nc2ccccc2n1CCCOc1ccccc1 5.12%
OC(COc1ccc(Cl)cc1)CN1CCC(Cc2ccccc2)CC1 (centres undefined) -10.4%
CC1(C)CCC(=O)C=C1Nc1ccc(F)c(Cl)c1 -5.11%
CCC(CC)C1=NN2C(=N)/C(=C/c3ccc(OC(=O)c4ccco4)cc3)C(=O)N=C2S1 -9.8%
C=CCN(c1ccccc1)S(=O)(=O)c1cccc(C(=O)N2CC(C)CC(C)C2)c1 (centres undefined) -1.91%
CCCOc1ccc(C(C)(O)CN2CCOCC2)cc1 (centres undefined) 6.65%
CCOC(=O)C1CCN(Cc2ccc(O)c3ncccc23)CC1 6.23%
Oc1ccc(CN2CCCCC2)c2cccnc12 8.92%
CN(Cc1ccccc1)S(=O)(=O)c1ccccc1[N+](=O)[O-] 6.63%
CCn1cc(C(=O)O)c(=O)c2cnc(N3CCN(C(=S)Nc4ccccc4Cl)CC3)nc21 14.7%
CCn1cc(C(=O)NC(C)C)c(=O)c2cc(F)c(N3CCN(C(=O)c4ccco4)CC3)cc21 3.82%
COc1ccccc1NC(=S)N1CCN(c2ccccc2F)CC1 -4.74%
COc1ccc(CCNC(=O)C(C(=O)c2ccc(F)cc2)n2ccccc2=O)cc1OC (centres undefined) 7.45%
Cc1cc(C)n(CCNS(=O)(=O)c2ccc(C)c(C)c2)n1 5.17%
CC(C)(C)NC(=O)NC(=O)CSc1ncn[nH]1 4.4%
O=C(NC(=S)NNC(=O)c1cc2ccccc2cc1O)c1ccco1 -4.81%
O=C(NNC(=O)c1ccccc1O)c1ccco1 4.25%
O=C1CC(c2cc([N+](=O)[O-])ccc2Cl)c2c(ccc3ccccc23)N1 (centres undefined) -8.09%
COc1cccc(/C=C/C(=O)OCC(=O)Nc2ccccc2Sc2ccccc2)c1 14.5%
COC(=O)C1=CO[C@@H](OC2OC(CO)C(O)C(O)C2O)[C@@H]2[C@@H](C)[C@@H](O)C[C@H]12 (some centres undefined) -2.72%
Cc1ccc(C)c(/C(O)=C2/C(=O)C(=O)N(CCN3CCOCC3)C2c2ccc(C)o2)c1 (centres undefined) 3.28%
Cc1ccc(S(=O)(=O)Oc2ccc(/C=N/NC(=O)c3nn(C)cc3Cl)cc2)cc1 1.65%
Cc1ccccc1NC(=O)Cn1nc(-c2ccc(Cl)s2)ccc1=O -3.56%
O=C(c1cnc2n(c1=O)CCS2)N1CCN(C(c2ccccc2)c2ccc(Cl)cc2)CC1 (centres undefined) 3.09%
O=C(O)/C=C/c1ccc([N+](=O)[O-])o1 23.2%
O=C1CN(/N=C/c2ccc([N+](=O)[O-])o2)C(=O)N1 -5.89%
COc1ccc2nc(Nc3ccc4c(c3)OCO4)sc2c1 14%
CC(C)CN(C(=O)COC(=O)CCCc1nc2ccccc2s1)c1c(N)n(Cc2ccccc2)c(=O)[nH]c1=O -9.27%
O=C(NCCCc1ccccc1)c1ccc(-n2cncn2)c([N+](=O)[O-])c1 2.7%
O=c1[nH]cc(O)c(=O)[nH]1 6.24%
O=c1[nH]cc(-c2ccccc2)c(=O)[nH]1 -0.675%
O=[N+]([O-])c1ccccc1/C=N/n1c(C2CCCCC2)n[nH]c1=S 8.51%
c1ccc(-n2c3ccccc3c3ccccc32)cc1 -2.33%
Cn1c(-c2ccccc2)c(CCO)c2ccccc21 -0.97%
O=C(CN(Cc1ccc(Br)cc1)S(=O)(=O)c1ccccc1)NCC1CCCO1 (centres undefined) -5.51%
Cc1ccc(N2CC(C(=O)Nc3ccccc3C(=O)NC3CCCCC3)CC2=O)cc1 (centres undefined) 3.33%
CC(NC(=O)CCNC(=O)c1ccccc1Cl)C1CC2CCC1C2 (centres undefined) 10.5%
Cc1cccc(Nc2cc(=O)[nH]c(=O)[nH]2)c1C 11.8%
Nc1ncnc2c1ncn2[C@@H]1O[C@H](CO)[C@@H](O)[C@H]1O 3.62%
Nc1ccn([C@@H]2O[C@H](CO)[C@@H](O)[C@@H]2O)c(=O)n1 -7.73% and -0.16%
Nc1cnn(C2OC(CO)C(O)C2O)c(=O)n1 (centres undefined) -3.56%
NC(=O)c1ncn([C@@H]2O[C@H](CO)[C@@H](O)[C@H]2O)c1O 2.19%
Nc1ccn([C@@H]2O[C@H](CO)[C@@H](O)C2O)c(=O)n1 (some centres undefined) -5.08% and -1.41%
Nc1nc(Cl)nc2c1ncn2[C@@H]1O[C@H](CO)[C@@H](O)[C@H]1O -6.56% and 6.76%
Cc1cc(C)c(NC(=O)CNC(=O)CN2C(=O)NC3(CCCc4ccccc43)C2=O)c(C)c1 (centres undefined) 0.74%
Cc1cccc(Nc2nccc(N(C)C)c2C#N)c1 -5.86%
COc1ccc(-c2noc(CCC(=O)NCCN3CCN(c4ccccc4F)CC3)n2)cc1 -6.34%
O=C(Nc1cccc2ccccc12)N1CC=C(c2ccccc2)CC1 8.64%
CC(CN1CCCCC1)C(=O)NN (centres undefined) 2.4%
O=C(CNC(=O)c1ccccc1F)N/N=C/c1cn[nH]c1-c1ccccc1 -11.6%
Cc1cc(OCC(=O)OCC(=O)N(C)c2c(N)n(Cc3ccccc3)c(=O)[nH]c2=O)ccc1Cl -6.01%
O=C(NCC1CCCO1)c1cccnc1Nc1ccccc1F (centres undefined) 8.77%
CC1=C(C(=O)Nc2cccc([N+](=O)[O-])c2)C2(CCC(C)CC2)OC1=O (centres undefined) -3.06%
O=C(Cc1ccc(-n2c(=O)[nH]c3ccsc3c2=O)cc1)NCc1cccnc1 0.29%
CNC(=S)Nc1cc(C(F)(F)F)ccc1Cl 4.05%
COc1cc(/C=C/C(=O)CC(=O)/C=C/c2ccc(O)c(OC)c2)ccc1O 8.28%
COc1cc(/C=C/C(=O)O)ccc1O -9.92%
O=C(Cn1c(=O)oc2cc(S(=O)(=O)N3CCCC3)ccc21)Nc1ccccc1Br -3.67%
CCNc1nc(NC(C)C)nc(OCC)n1 -7.28%
CCO[C@@H]1OC(C(=O)N2CCN(Cc3ccc4c(c3)OCO4)CC2)=C[C@H](C2CCCCC2)[C@H]1CCCO 2.5%
CCCCCCCNC(=O)C1(CC2CC(c3ccc(Cl)cc3)=NO2)CCN(C(=O)C2(C)CC2)CC1 (centres undefined) -5.4%
CCCCCCCNC(=O)C1(CC2CC(c3cccc(Br)c3)=NO2)CCN(C(=O)OC(C)(C)C)CC1 (centres undefined) -0.33%
CCCCCCCNC(=O)C1(CC2CC(c3cccc(Br)c3)=NO2)CCN(C(=O)C2CCCC2)CC1 (centres undefined) 12.9%
CCCCCCCNC(=O)C1(CC2CC(c3ccccc3)=NO2)CCNCC1 (centres undefined) 0.18%
Cc1ccccc1C(=O)Nc1ccccc1NC(=O)c1ccccc1Br -5.42%
CCc1nc(C)cn1S(=O)(=O)c1cc(Br)ccc1OC 1.41%
COC(CNC(=O)C(=O)NCC1OCCN1C(=O)c1ccc(Cl)cc1)OC (centres undefined) 12.8%
CC(C)C[C@H](NC(=O)N1CCn2c1nc1ccccc12)C(=O)NCc1ccco1 -1.56%
